Bioassay records from PubChem.
The list is not random: actives were taken first. Their share in the collection is about 3.3%.
UHRF1 binding = UHRF1 methyl-DNA binding inhibition. Q96T88. AID 687016. inhibition, % at 4.4 µM. actives 0.75% (n = 370,000). UHRF1 binding to methylated oligo, TR-FRET; in the data active = inhibition above about 21%;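 note: UHRF1 SRA domain binding a hemimethylated CpG hairpin DNA probe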
M18AAP inhibitor = blocks P. falciparum M18 aspartyl aminopeptidase; inhibition, % at 7.35 µM; recombinant PfM18AAP, H-Glu-NHMec fluorogenic cleavage; AID 1822; actives 1.2% (n = 290,000);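 active = inhibition above the campaign mean inhibition over all tested compounds plus 3 SD, cut at about 28% in these data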
PRMT1 FP inh = blocks human protein arginine methyltransferase 1; Q99873; recombinant PRMT1, activity-based probe fluorescence polarization; inhibition, % at 2.79 µM; actives 1.3% (n = 370,000);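 active = inhibition above about 21% made by adding two undisclosed values, limit read from the data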
MBD2 inh = blocks human MBD2 binding to methylated DNA | TR-FRET, MBD2 binding to methylated oligonucleotide | inhibition, % at 4.4 µM | actives 0.31% (n = 370,000) | AID 686964; in the data active = inhibition above about 13%
Target sequence (Q9UBB5 whole entry, looked up): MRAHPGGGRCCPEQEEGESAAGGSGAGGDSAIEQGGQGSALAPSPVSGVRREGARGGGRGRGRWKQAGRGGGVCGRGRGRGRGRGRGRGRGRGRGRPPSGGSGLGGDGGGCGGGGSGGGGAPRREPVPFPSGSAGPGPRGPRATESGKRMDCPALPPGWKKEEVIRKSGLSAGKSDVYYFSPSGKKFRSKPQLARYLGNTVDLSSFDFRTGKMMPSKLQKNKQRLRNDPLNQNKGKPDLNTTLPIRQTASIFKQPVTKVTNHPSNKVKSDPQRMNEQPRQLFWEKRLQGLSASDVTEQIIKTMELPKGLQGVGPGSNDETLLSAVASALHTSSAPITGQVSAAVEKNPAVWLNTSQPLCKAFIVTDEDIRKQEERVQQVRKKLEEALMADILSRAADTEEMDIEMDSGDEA
PfG6PD inh = PfG6PD (Plasmodium falciparum) enzyme inhibition; PfGluPho enzyme, NADPH resazurin-diaphorase fluorescence; inhibition, % at 20 µM; actives 0.78% (n = 350,000);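 active = inhibition reaching at least a set limit at 20 µM in the primary screen, cut at about 59% in these data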
Large screens that a line does not name were inactive.

S=c1[nH]nc(-c2ccco2)n1-c1ccc(Cl)cc1	M18AAP inhibitor 30.1
Cc1csc(N/N=C/c2ccc(O)c([N+](=O)[O-])c2)n1	PRMT1 FP inh 47.8
COC(=O)c1ccc2nc(C3CCCCC3)c(Cc3cccc(Cl)c3)n2c1	UHRF1 binding 23.4 (no result: M18AAP inhibitor, PfG6PD inh)
CC(C)Oc1cccc(-c2n[nH]c(=S)n2N=Cc2ccc(OCc3ccccc3)cc2)c1	none (no result: M18AAP inhibitor, PfG6PD inh)
O=C(CCCOc1ccc(Cl)cc1Cl)N/N=C/c1ccccc1O	none
CC(COc1ccccc1C#N)CN1CCC(C(O)(c2ccccc2)c2ccccc2)CC1 (stereo not drawn)	none (no result: M18AAP inhibitor, PfG6PD inh)
C/C=C/Cn1c(SCCCc2ccccc2)nc2c1c(=O)[nH]c(=O)n2C	none
C=CCOc1c(Br)cc(CNc2ccc(NC(=O)C(C)C)c(OC)c2)cc1OCC	PfG6PD inh 60
O=C(CSc1nc2ccccc2c(=O)n1-c1ccccc1F)Nc1ccc2c(c1)CCC2	none
COC(=O)c1ccc2nc(C3CCCCC3)c(Cc3ccc(C)cc3)n2c1	UHRF1 binding 22.8 (no result: M18AAP inhibitor, PfG6PD inh)
CCCCCNC(=O)C(c1cccc2ccccc12)n1c(=O)c(-c2ccccc2)nc2ccccc21 (stereo not drawn)	UHRF1 binding 73.9 (no result: M18AAP inhibitor, PfG6PD inh)
Cc1ccc(C(=O)C2CCN(CC(=O)N3CCOCC3)CC2)cc1	none (no result: M18AAP inhibitor, PfG6PD inh)
O=C(NC12CC3CC(CC(C3)C1)C2)c1ccc(-c2cccc(Cl)c2)o1	UHRF1 binding 21.4
O=C(O)c1ccc(N/N=C/C=C/c2ccccc2[N+](=O)[O-])cc1	M18AAP inhibitor 40.9
CCOc1ccc(Br)cc1S(=O)(=O)Nc1cccc(S(=O)(=O)N(C)c2ccccc2)c1	UHRF1 binding 23
Cc1cc(C(=O)OCC(=O)Nc2cccc(S(N)(=O)=O)c2)c2ccccc2n1	UHRF1 binding 22.7
O=C(Cc1ccc(S(=O)(=O)N2CCOCC2)s1)Nc1ccccc1Br	UHRF1 binding 29.1
CCOC(=O)C1(CC/C(C)=N\NC(N)=O)CC(C)OC1=O (stereo not drawn)	UHRF1 binding 21
O=[N+]([O-])c1ccc(-c2cn3nc(-c4ccccc4)c(-c4ccccc4)nc3n2)cc1	M18AAP inhibitor 30.4
O=C(O)c1ccc(NC(=O)c2ccc(COc3ccccc3)o2)cc1	UHRF1 binding 25.8
CCOc1ccc(N=Cc2ccc([N+](=O)[O-])cc2)c(O)c1	PRMT1 FP inh 22.2 (no result: M18AAP inhibitor)
O=C(O)CCCNc1cc(N2CCN(C(=O)c3ccco3)CC2)c2noc3c2c1C(=O)c1ccccc1-3	none
Cc1ccc2[nH]c3nc(NN)nnc3c2c1	M18AAP inhibitor 31.2
O=C(CCCN1CC=C(n2c(=O)[nH]c3ccccc32)CC1)c1ccc(F)cc1	UHRF1 binding 23
COC(=O)c1sc(NC(=O)c2oc3ccccc3c2C)nc1C	none
COc1cc(C(F)(F)F)nc2ccc(C#CCOC(=O)Nc3ccccc3)cc12	UHRF1 binding 21
C#CCOCCOCCOCCNc1nc(N2CCN(C(=O)C(Cc3cc4ccccc4[nH]3)n3cc(C(N)C(C)CC)nn3)CC2)nc(N2CCN(C(=O)C(Cc3cc4ccccc4[nH]3)n3cc(C(N)C(C)CC)nn3)CC2)n1 (stereo not drawn)	PfG6PD inh 61.4 (no result: UHRF1 binding, PRMT1 FP inh, MBD2 inh)
COc1ccc2c(Cl)cc(NC(=O)Nc3c(C)cccc3C)nc2c1	none (no result: M18AAP inhibitor)
COCCn1cnc2c(c1=O)c1nc3ccccc3nc1n2/N=C/c1cccc(OC)c1	UHRF1 binding 24
CCCNC(=O)c1ccc2snnc2c1	none
CC1=C2N=C(N)N(Cc3ccccc3)C(Cc3ccccc3)C2n2c(=O)n(-c3ccccc3)c(=O)n2C1 (stereo not drawn)	none (no result: M18AAP inhibitor, PfG6PD inh)
CCCCNCC(O)(c1ccc(Cl)cc1)c1ccc(Cl)cc1	UHRF1 binding 57.1
Nc1nonc1NN=C1CCCCC1	M18AAP inhibitor 30.7
CS(=O)(=O)c1cccc(C(=O)Nc2cccc(-c3nc4ccccc4[nH]3)c2)c1	UHRF1 binding 20.8
C[C@H](CO)N1C[C@H](C)[C@@H](CN(C)C(=O)Nc2cccc(C(F)(F)F)c2)OCc2cn(nn2)CCCC1=O	none (no result: M18AAP inhibitor, PfG6PD inh)
O=C(CSc1n[nH]c(=O)n1-c1ccccc1)Nc1ccccc1	none
O=C(COC(=O)c1ccccc1C(=O)N1CCN(c2ccccc2)CC1)Nc1ccccc1	PRMT1 FP inh 22.4
CCOC(=O)N1CCN(C(=O)C[C@H]2C[C@@]3(C(=O)OC)C(=C[C@H](C(C)(C)C)O[C@@H]3C)N(Cc3ccccc3)C2=O)CC1	none (no result: M18AAP inhibitor, PfG6PD inh)
COCCCN1C(=O)[C@H](CC(=O)N2CCSCC2)[C@]2(C(=O)OC)CCCCC=C12	none (no result: M18AAP inhibitor, PfG6PD inh)
C=CCN1C(C(=O)OCC)CSCCS1(=O)=O (stereo not drawn)	none (no result: M18AAP inhibitor, PfG6PD inh)
CC(CNC(=O)CCS(=O)(=O)c1ccc2c(c1)oc(=O)n2C)c1ccccc1 (stereo not drawn)	none
CCCCN1C(=O)C(=O)NC[C@@H]1CC1CCCCC1	UHRF1 binding 48 (no result: M18AAP inhibitor, PfG6PD inh)
COCCn1c(SCC(=O)Nc2ccccc2C(F)(F)F)nc2ccccc2c1=O	none
O=C(C1CCC1)N1CCc2cc(S(=O)(=O)C3CCN(Cc4ccc(F)cc4)CC3)ccc21	none (no result: M18AAP inhibitor, PfG6PD inh)
CCn1c(/C=C/c2ccc(O)cc2)nc2ccccc2c1=O	none
CCOc1ccc2[nH]c3c(NCCO)ncnc3c2c1	none
C=CCn1c(COc2ccccc2)nnc1SCC(=O)Nc1ccc(S(=O)(=O)Nc2cc(C)nc(C)n2)cc1	none (no result: M18AAP inhibitor, PfG6PD inh)
CCOC(=O)c1[nH]c2c(c1C)C(=O)CC(c1ccco1)C2 (stereo not drawn)	none
O=C(NCc1ccncc1)Nc1cccc([N+](=O)[O-])c1	none
Nc1ccc2cc3ccc(N)cc3nc2c1	PRMT1 FP inh 148.3 (no result: M18AAP inhibitor, PfG6PD inh)
Nc1cc(C(F)(F)F)ccc1C(=O)O	none (no result: PfG6PD inh)
O=C1C2C3C=CC(CC3)C2C(=O)N1c1nccs1 (stereo not drawn)	UHRF1 binding 20.8
CCC(C)c1ccccc1NC(=O)CN(CC)CC(=O)Nc1ccc2c(c1)OCCO2 (stereo not drawn)	none (no result: M18AAP inhibitor)
COc1cc(/C=N/NC(=O)NC2CCCCC2)cc(OC)c1O	M18AAP inhibitor 29.4
O=C(CSC1=NNC(c2ccccn2)S1)Nc1ccc(C(F)(F)F)cc1 (stereo not drawn)	PRMT1 FP inh 24
COc1ccc(/C=C/C(=O)Nc2ccc(N3CCOCC3)cc2)cc1	none
Cc1cc(Cl)ccc1OCC(=O)n1cc(C(=O)c2cc(Cl)ccc2O)cn1	M18AAP inhibitor 30.5 (no result: UHRF1 binding, PRMT1 FP inh, MBD2 inh, PfG6PD inh)
C#CCOCCOCCOCCNc1nc(N2CCN(C(=O)[C@H](CCC(=O)O)n3cc(CN)nn3)CC2)nc(N2CCN(C(=O)[C@H](CCC(=O)O)n3cc([C@@H](N)[C@H](C)CC)nn3)CC2)n1	UHRF1 binding 22.4 (no result: M18AAP inhibitor)
CCN1CCN(c2c(Cl)cccc2NC(=O)c2ccco2)CC1	UHRF1 binding 23.2
C[C@H](O)[C@@H]1CN2CCc3ccc(-c4ccc5c(c4)OCO5)cc3[C@@H]2C[C@@H]1N(C)Cc1cc(Cl)cc(Cl)c1	none (no result: M18AAP inhibitor, PfG6PD inh)
NC1=C(c2ccc([N+](=O)[O-])cc2)C(=O)CO1	none
CCCCN(CC)c1nc(N)c2c(N)nc(OCC)cc2c1C#N	UHRF1 binding 38
C/C(=N\NC(=O)c1nc2ccccn2c1C)c1ccc2c(c1)OCO2	none
